# From the supplement of paper PMC8728848
# This excerpt belongs to a sample that is enriched for the strongest signals.
# How the values were obtained:
# Assay in all cases: glycan array binding signal (z-score within array); higher = stronger binding
# Conditions in all cases: glycan notation: IUPAC condensed, linker removed
# [1] = system: Neu5Ac(a2-3)Gal(b1-3)GlcNAc6S
# How it was run: (§1)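 Glycan array data were curated from 3228 arrays in the Consortium for Functional Glycomics database and kept only where the protein sequence was available. Glycan names were converted to IUPAC-condensed notation, and columns mapping to the same glycan were averaged. The binding signal is a within-array Z-score, averaged across arrays of the same protein sequence at different concentrations or buffers and across linkers. Negative Z-scores can be read as non-binding.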
# [2] = system: Neu5Ac(a2-3)Gal(b1-3)[Fuc(a1-4)]GlcNAc
# How it was run: as §1
# [3] = system: Neu5Ac(a2-3)Gal(b1-4)GlcNAc(b1-3)Gal
# How it was run: as §1
# [4] = system: Neu5Ac(a2-3)Gal(b1-3)GlcNAc(b1-4)Gal(b1-4)Glc
# How it was run: as §1
# [5] = system: Neu5Ac(a2-3)Gal(b1-4)GlcNAc(b1-2)Man(a1-3)[GlcNAc(b1-4)][Neu5Ac(a2-3)Gal(b1-4)GlcNAc(b1-2)Man(a1-6)]Man(b1-4)GlcNAc(b1-4)GlcNAc
# How it was run: as §1
# [6] = system: Neu5Ac(a2-3)Gal(b1-4)GlcNAc(b1-2)Man(a1-3)[Neu5Ac(a2-6)Gal(b1-4)GlcNAc(b1-2)Man(a1-6)]Man(b1-4)GlcNAc(b1-4)GlcNAc
# How it was run: as §1
# [7] = system: Neu5Ac(a2-3)Gal(b1-4)GlcNAc(b1-3)Gal(b1-4)GlcNAc(b1-2)Man(a1-3)[Neu5Ac(a2-3)Gal(b1-4)GlcNAc(b1-3)Gal(b1-4)GlcNAc(b1-2)Man(a1-6)]Man(b1-4)GlcNAc(b1-4)GlcNAc
# How it was run: as §1
# [8] = system: Neu5Ac(a2-3)Gal(b1-4)GlcNAc(b1-3)Gal(b1-4)GlcNAc(b1-3)Gal(b1-4)GlcNAc(b1-2)Man(a1-3)[Neu5Ac(a2-3)Gal(b1-4)GlcNAc(b1-3)Gal(b1-4)GlcNAc(b1-3)Gal(b1-4)GlcNAc(b1-2)Man(a1-6)]GalNAc
# How it was run: as §1
# [9] = system: Neu5Ac(a2-3)Gal(b1-4)GlcNAc(b1-3)Gal(b1-4)GlcNAc(b1-3)GalNAc
# How it was run: as §1
# [10] = system: Neu5Ac(a2-3)Gal(b1-4)GlcNAc(b1-6)[Gal(b1-3)]GalNAc
# How it was run: as §1
# [11] = system: Neu5Ac(a2-3)Gal(b1-3)GlcNAc(b1-6)GalNAc
# How it was run: as §1
# [12] = system: Neu5Ac(a2-3)Gal(b1-4)GlcNAc(b1-2)Man
# How it was run: as §1
# [13] = system: Neu5Ac(a2-3)Gal(b1-4)GlcNAc(b1-3)Gal(b1-4)[Fuc(a1-3)]GlcNAc
# How it was run: as §1
# [14] = system: Neu5Ac(a2-3)Gal(b1-4)GlcNAc(b1-6)GalNAc
# How it was run: as §1
# [15] = system: Neu5Ac(a2-3)Gal(b1-4)GlcNAc6S
# How it was run: as §1
# [16] = system: Neu5Ac(a2-3)Gal(b1-3)GlcNAc(b1-3)Gal(b1-4)GlcNAc
# How it was run: as §1
# [17] = system: Neu5Ac(a2-3)Gal(b1-4)GlcNAc(b1-3)Gal(b1-4)GlcNAc(b1-3)Gal(b1-4)GlcNAc
# How it was run: as §1
# [18] = system: Neu5Ac(a2-3)Gal(b1-4)GlcNAc(b1-3)GalNAc
# How it was run: as §1
# [19] = system: Neu5Ac(a2-3)Gal(b1-4)GlcNAc(b1-2)Man(a1-3)[Neu5Ac(a2-3)Gal(b1-4)GlcNAc(b1-2)Man(a1-6)]Man(b1-4)GlcNAc(b1-4)[Fuc(a1-6)]GlcNAc
# How it was run: as §1
# [20] = system: Neu5Ac(a2-3)Gal(b1-3)[Neu5Ac(a2-6)]GalNAc
# How it was run: as §1
substance,measurement,setting,value
Actinohivin (Actinomycete K97),glycan array binding signal (z-score),[1],-0.191
same,glycan array binding signal (z-score),[2],-0.196
"Wza (Escherichia coli), P0A930",glycan array binding signal (z-score),[3],2.81
AgI/II Vhelical-GFP (Streptococcus mutans),glycan array binding signal (z-score),[4],-0.297
same,glycan array binding signal (z-score),[5],0.396
same,glycan array binding signal (z-score),[6],-0.182
same,glycan array binding signal (z-score),[7],1.8
same,glycan array binding signal (z-score),[8],-0.031
same,glycan array binding signal (z-score),[9],0.5
same,glycan array binding signal (z-score),[10],-0.273
LcI (Legionella pneumophila),glycan array binding signal (z-score),[11],3.77
same,glycan array binding signal (z-score),[12],2.16
same,glycan array binding signal (z-score),[13],-0.717
same,glycan array binding signal (z-score),[14],3.79
same,glycan array binding signal (z-score),[15],-0.956
"SpGH101 (Streptococcus pneumoniae), Q8DR60",glycan array binding signal (z-score),[3],-0.209
"BambL (Burhholderia ambifaria), Q0B4G1",glycan array binding signal (z-score),[16],-0.316
same,glycan array binding signal (z-score),[17],-0.313
"SiiE (Salmonella typhimurium), A0A0H3NVH0",glycan array binding signal (z-score),[16],-0.888
same,glycan array binding signal (z-score),[17],-0.456
same,glycan array binding signal (z-score),[18],-1.98
AgI/IIC123-GFP (Streptococcus mutans),glycan array binding signal (z-score),[19],-0.442
"GspB (Streptococcus gordonii), Q939N5",glycan array binding signal (z-score),[1],-0.2
same,glycan array binding signal (z-score),[20],3.61
"MIC3-MAR1b (Eimeria tenella), B6VCV4",glycan array binding signal (z-score),[20],-0.355
Epa22,glycan array binding signal (z-score),[15],0.274
